Compound activity: PubChem, several laboratories
Only some compounds are listed: those with a hit (about 7.2% of all), similar ones and a draw of the others.
ALR H2O2 inh = blocks human ALR sulfhydryl oxidase activity; purified ALR, DTT oxidation, H2O2 HRP-luminol luminescence; inhibition, % (no concentration beside the values); P55789; 3.8% of 290,000 active;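 active = mean replicate inhibition above about 79%, with every replicate also reaching it, limit read from the data; inconclusive = only one of the two criteria met; inactive = mean below limit and not every replicate reaching it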
Target sequence (P55789 whole entry, looked up): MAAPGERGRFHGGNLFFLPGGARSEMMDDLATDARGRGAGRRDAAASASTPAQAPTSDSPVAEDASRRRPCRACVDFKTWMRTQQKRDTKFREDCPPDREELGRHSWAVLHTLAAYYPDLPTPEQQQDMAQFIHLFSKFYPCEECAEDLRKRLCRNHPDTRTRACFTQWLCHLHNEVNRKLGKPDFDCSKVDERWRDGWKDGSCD
Bfl-1 A1 inh = inhibitors of the anti-apoptotic protein A1, read as caspase activation; MEF A1-2A-BIM cells, Caspase-Glo 3/7 luminescence, 3 h; percent of clofoctol response, vehicle zero; caspase activation, % (test concentration not listed); 0.066% of 330,000 active;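 active = over half of replicate activation scores above 10%, or exactly half above 10 with the replicate mean above 10; inconclusive = replicate mean below 10 yet half the replicates above 10; inactive = over half of replicates below 10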
AHR activator = activators of human aryl hydrocarbon receptor. activation, % at 5 µM. P35869. AHR-responsive luciferase reporter cells, luminescence. 2.5% of 320,000 active; in the data active = activation above about 47%
VLA-4 inh = inhibition in a human VLA-4 binding assay | P13612 | VLA-4 expressing cells, ligand binding flow cytometry | inhibition, % (about 7 µM as worked out from the volumes in the protocol) | 0.2% of 330,000 active | AID 2557; in the data active = inhibition above about 50%
Efflux pump mplx = blocks antifungal efflux pumps in multiplex yeast assay. inhibition, % at 10 µM. AID 485275. 0.44% of 330,000 active. S. cerevisiae Candida pump triplex, Nile Red efflux;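 active = plate passing quality check with inhibition over a set limit, or well fluorescence over plate mean plus 4 SD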;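 also: Nile Red retained in pooled yeast measured as flow cytometry median fluorescence; higher means more Nile Red kept so more efflux inhibition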
SUMO Mot1 rescue = SUMOylation pathway inhibition by Mot1-301 growth rescue; AID 2716; growth rescue, % at 18.8 µM; 1% of 320,000 active; S. cerevisiae Mot1-301 growth rescue, ATP luminescence, 38.5C; percent above DMSO median, 100 means doubled;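 active = every valid replicate shows activation above 250% relative to neutral control wells; inactive = the rest, any valid replicate at or below 250%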
A number is an active result; n = inactive; u = inconclusive; x = no result shown.

SMILES | ALR H2O2 inh | Bfl-1 A1 inh | AHR activator | VLA-4 inh | Efflux pump mplx | SUMO Mot1 rescue
Brc1cc2c(cc1Br)OCCOCCOCCO2 | n | n | n | n | n | n
Nc1[nH]nc2c1NN(c1ccc(Cl)cc1Cl)N2 | n | n | 75 | n | n | n
CN(C)S(=O)(=O)c1ccc(N2CCCC2)c(C(=O)N2CCN(c3ccc([N+](=O)[O-])cc3)CC2)c1 | n | n | n | n | n | n
CCOC(=O)C(NC(=O)N(C)C)(Nc1sc(C)c(CC)c1C#N)C(F)(F)F (stereo not drawn) | n | n | n | n | n | n
CC(C)OP(=O)(OC(C)C)C(O)c1cccc([N+](=O)[O-])c1 (stereo not drawn) | n | n | n | n | n | n
COc1ccc(Cn2ccnc2SCC(=O)Nc2cccc(NC(C)=O)c2)cc1 | 98 | n | n | n | n | n
COCCCNC(=O)c1ccccc1Oc1ccccc1 | 98 | n | n | n | n | n
CC(C)c1cc(C(=O)NNC(=S)NCc2ccco2)c(O)c(C(C)C)c1 | x | n | n | n | n | n
COc1ccc(Cl)cc1S(=O)(=O)NCCCn1ccnc1 | x | n | n | n | n | n
O=C(NNc1c2ccccc2nc2ccccc12)c1ccc(O)cc1 | 99 | n | n | n | n | n
CCCN(C(=O)CSc1ncccn1)C1CCS(=O)(=O)C1 (stereo not drawn) | n | n | n | n | n | n
O=C(O)/C=C/c1ccc2c(-c3ccccc3)onc2c1 | 93.1 | n | n | n | n | n
O=C(NCc1ccco1)c1nc(-c2ccc(F)cc2)no1 | n | n | n | n | n | n
COc1ccccc1C(=O)NCCN1CCN(c2ccccc2)CC1 | 97 | n | n | n | n | n
O=c1c(O)c(-c2ccc(O)c(O)c2)oc2cc(O)cc(O)c12 | 99 | n | n | n | n | n
CN(Cc1ccccc1NS(=O)(=O)c1ccc2ccccc2c1)C1CCCCC1 | n | n | n | n | n | n
CC(C)OCC(O)CCc1n[nH]c(=S)n1-c1ccccc1 (stereo not drawn) | 88 | n | n | n | n | n
CN(C)/C=C(\C#N)C(=O)Nc1ccc(O)cc1F | 99 | n | n | n | n | n
CCN(CC)CCCNC(=O)CCC(=O)Nc1ccc2nc(N3CCCCC3)cc(C)c2c1 | x | n | n | n | n | 889
Cn1cnc([N+](=O)[O-])c1Oc1ccccc1 | n | n | n | n | n | n
O=C1N(CCCCN2C(=O)C3(OCCO3)c3ccccc32)c2ccccc2C12OCCO2 | n | n | 60 | n | n | n
O=C(Nc1cccc2ncccc12)c1ccc(Cl)cc1 | n | n | 65 | n | n | n
CCOC(=O)C1=C(O)/C(=C/c2cc(OC)c(OC)c(OC)c2)N=C1C | n | n | n | n | n | n
O=C(NCc1ccccc1)c1cccc(COc2cccc(Cl)c2)c1 | n | n | n | n | n | n
Oc1[nH]c2ccccc2c1N=NC(=S)N1CCOCC1 | 90 | n | n | n | n | n
SMILES | ALR H2O2 inh | Bfl-1 A1 inh | AHR activator | VLA-4 inh | Efflux pump mplx | SUMO Mot1 rescue
CCOC(=O)C(=O)Nc1nc(-c2ccc3c(c2)CCN3C(=O)C2CC2)c(C)s1 | 99 | n | n | n | n | n
CC(=O)Nc1ccc(N2C(=O)CSC2c2ccccc2)cc1 (stereo not drawn) | 99 | n | n | n | n | n
Cc1ccc(NC(=O)CS(=O)CC(=O)Nc2ccccc2-c2ccc(C)o2)cc1 (stereo not drawn) | 99 | n | n | n | n | n
Cc1ccc2cccc(NC(=S)NC(=O)c3ccnn3C)c2n1 | x | n | 55 | n | n | n
O=C(NCc1ccccc1)c1nc[nH]c1C(=O)N1CCN(c2ccccc2)CC1 | 98 | n | n | n | n | n
Cc1nc2ccccn2c1C(=O)/C=C/c1cccc([N+](=O)[O-])c1 | n | n | 59.8 | n | n | n
COc1ccc(CC(=O)N/N=C(\C)CC(=O)Nc2ccc3c(c2)OCCO3)cc1OC | n | n | n | n | n | n
Cc1ccc(CN2CCN(Cc3cnc(C)[nH]3)CC2CCO)cc1 (stereo not drawn) | n | n | n | n | n | n
C=CC[C@H](CC(=O)N[C@H](CO)Cc1ccccc1)C(=O)N[C@H](COC(=O)[C@H](CC=C)CC(=O)OC(C)(C)C)Cc1c[nH]c2ccccc12 | n | n | n | n | n | n
Nc1ccc2c(c1)Nc1ccccc1CC2 | 99 | n | 50 | n | n | n
O=c1cc(/C=C/c2ccccc2)oc2ccccc12 | n | n | 60 | n | n | n
C=CCNC(=S)Nc1c(C(=O)OC)[nH]c2cc(OC)ccc12 | n | n | 77 | n | n | n
O=C(NC(=S)Nc1nc(-c2ccccc2)cs1)c1cccs1 | n | n | 68 | n | n | n
O=C(Nc1ccccc1)c1cccc2c(Br)cccc12 | n | n | 57 | n | n | n
O=C(C1CCN(S(=O)(=O)c2ccccc2)CC1)N1CCC1 | n | n | n | n | n | n
O=C(NC(=S)Nc1nc2ccccc2s1)c1ccco1 | n | n | n | n | n | n
Cc1ccc(C(=O)Nc2ccc3cn[nH]c3c2)cc1S(=O)(=O)N1CCOCC1 | n | n | n | n | n | n
C[n+]1ccc(/C=C/c2cccs2)cc1 | n | n | n | n | n | n
O=C1CSC(c2ccccc2)N1c1cccnc1 (stereo not drawn) | 93 | n | n | n | n | n
CC(C)NC(=S)NC(=O)/C=C/c1cccc2ccccc12 | n | n | n | n | n | n
CCCCN(CCCC)c1ccc(C(=O)c2ccccc2C(=O)O)c(O)c1 | 90 | n | n | n | n | n
CCOC(=O)C(=O)Nc1nnc(COc2ccccc2)s1 | n | n | n | n | n | n
COc1ccc(N2CCN(CCNC(=O)CCC(=O)NNc3nc4ccccc4c4nc(C)nn34)CC2)cc1 | 96 | n | n | n | n | n
COc1ccc(C(C)=O)cc1CSC(=N)N | 98.7 | n | n | n | n | n
Oc1cccc(O)c1O | 83.1 | n | n | n | n | n
SMILES | ALR H2O2 inh | Bfl-1 A1 inh | AHR activator | VLA-4 inh | Efflux pump mplx | SUMO Mot1 rescue
CCOc1ccc(-c2nc(C#N)c(NCc3ccc4c(c3)OCO4)o2)cc1 | n | n | 56.5 | n | n | n
Cc1ccc2c(c1)-c1ccccc1S(=O)(=O)N2 | 94.9 | n | n | n | n | n
Oc1ccc(C(=S)N2CCCCC2)cc1 | n | n | n | n | n | n
Cn1c(N)c(C(=O)NCc2ccccc2Cl)sc1=S | n | n | n | n | n | n
COc1ccc(NC2CCCN(C(=O)c3cccnc3)C2)cc1 (stereo not drawn) | 97 | n | n | n | n | n
CCc1nnc(N/N=C/c2c(C)[nH]c3ccccc23)n1N | 99 | u | n | n | n | n
